Data on 23 compounds can be found in PubChem BioAssay.

Values without a mark were called inactive. No rule for the calls is given here.

One may read the inhibition as the relative decrease from the control value, in per cent.

The target of the test is Pantothenate synthetase (Mycobacterium tuberculosis (strain ATCC 25618 / H37Rv)) (UniProt P9WIL5). The experiment in a line: Coupled enzyme confirmation of inhibitors against recombinant Mtb PanC (AID 375).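 Also: 0% = full reaction with vehicle and 100% = no enzyme background.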 As to conditions: coupled enzyme assay; at 10 µM, active compounds read high.
Pantothenate synthetase (Mycobacterium tuberculosis (strain ATCC 25618 / H37Rv)), sequence (P9WIL5 whole entry, looked up): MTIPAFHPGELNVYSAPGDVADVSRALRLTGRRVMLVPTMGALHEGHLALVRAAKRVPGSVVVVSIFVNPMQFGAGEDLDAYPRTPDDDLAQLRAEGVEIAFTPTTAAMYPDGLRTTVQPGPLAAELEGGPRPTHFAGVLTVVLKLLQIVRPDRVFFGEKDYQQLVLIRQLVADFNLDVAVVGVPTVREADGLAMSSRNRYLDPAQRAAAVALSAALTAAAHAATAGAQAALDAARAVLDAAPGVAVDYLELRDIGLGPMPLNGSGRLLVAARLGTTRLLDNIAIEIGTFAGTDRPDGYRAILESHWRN
As to `CCOC(=O)CC1=C(C(=O)OCC)C(c2ccc(C)o2)C(C#N)=C(N)O1` (stereo not drawn), the inhibition is 0%.
Take `O=C(Cc1cccs1)NCc1ccc(F)cc1`: the inhibition was 0%.
The value for `CN1CCCN=C1COC(=O)C(O)(c1ccccc1)C1CCCCC1` (stereo not drawn) was 0%.
For `CCOC(=O)N1CCN(c2cc3[nH]c(=S)[nH]c3cc2F)CC1` the value was 2%; for `O=S1(=O)C=C(Oc2ccc(F)cc2)c2ccccc21`, 4%; for `COc1ccc(OC)c(C2=NOC(C(=O)Nc3c(C)n(C)n(-c4ccccc4)c3=O)C2)c1` (stereo not drawn), 2%.
Regarding `CCCCNC(=O)C(C#N)c1nc2ccccc2nc1N1CCCC1` (stereo not drawn), the inhibition was 0%.
The value for `O=C(NC1CCCCC1)C(c1ccccc1)N(Cc1ccco1)C(=O)Cn1cnc2ccccc21` (stereo not drawn) was 0%; that for `CC(C)C(NC(=O)OCc1ccccc1)C(=O)OCC(=O)NCc1ccco1` (stereo not drawn) was 7%; that for `Cc1n[nH]c(C)c1S(=O)(=O)N1CCN(c2ccccn2)CC1` was 2%.
Regarding `CCOC(=O)CSc1nnc(CNC(=O)c2ccc(S(=O)(=O)N3CCCC3)cc2)n1C`, the inhibition is 10%.
Take `CCCCn1c(SCC(=O)Nc2ccc(OC)cc2)nc2ccc(N3CCOCC3)cc2c1=O`: the inhibition is 0%.
For `CCCCCC(=O)N(CN1C(=O)CCC1=O)c1ccccc1` the value was 5%; for `CC1CCCC(C(=O)OCc2ccccc2)N1` (stereo not drawn), 0%; for `COc1ccccc1N1CCN(C(=O)C2CCCO2)CC1` (stereo not drawn), 0%.
Take `O=C(NC1CCN(Cc2nnnn2CCc2ccccc2)CC1)c1ccccc1F`: the inhibition was 3%.
The value for `CCOC(=O)C1CCCn2c1nc1sc3c(c1c2=O)CCCC3` (stereo not drawn) was 0%.
With `CCN(CC(=O)Nc1c(C(=O)OC)[nH]c2ccccc12)c1ccc2c(c1)OCO2`, the inhibition was 5%.
Consider `CC(=O)Nc1ccccc1-c1nc2ccc(C(=O)N3CCN(c4ccccc4)CC3)cc2[nH]c1=O`, for which the inhibition is 7%.
With `COc1ccc(-n2nnnc2-c2cccc(OC)c2)cc1`, the inhibition is 0%.
Turning to `CC(=O)c1cc(Cl)ccc1OC(=O)c1ccco1`, the inhibition is 0%.
For `CC(C)COc1ccc(C2NC(=O)NC2=O)cc1` (stereo not drawn) the value was 0%; for `CC(C)[C@H](NC(=O)NC1CCCC1)C(=O)O`, 0%.
